# Data from ChEMBL document CHEMBL2218924, “A broad activity screen in support of a chemogenomic map for kinase signalling research and drug discovery” (Biochem J, 2013).
# Key:
# [1] = target: T1, Serine/threonine-protein kinase TBK1 (Homo sapiens) (UniProt Q9UHD2); details: at 10 µM
# T1 sequence (whole entry): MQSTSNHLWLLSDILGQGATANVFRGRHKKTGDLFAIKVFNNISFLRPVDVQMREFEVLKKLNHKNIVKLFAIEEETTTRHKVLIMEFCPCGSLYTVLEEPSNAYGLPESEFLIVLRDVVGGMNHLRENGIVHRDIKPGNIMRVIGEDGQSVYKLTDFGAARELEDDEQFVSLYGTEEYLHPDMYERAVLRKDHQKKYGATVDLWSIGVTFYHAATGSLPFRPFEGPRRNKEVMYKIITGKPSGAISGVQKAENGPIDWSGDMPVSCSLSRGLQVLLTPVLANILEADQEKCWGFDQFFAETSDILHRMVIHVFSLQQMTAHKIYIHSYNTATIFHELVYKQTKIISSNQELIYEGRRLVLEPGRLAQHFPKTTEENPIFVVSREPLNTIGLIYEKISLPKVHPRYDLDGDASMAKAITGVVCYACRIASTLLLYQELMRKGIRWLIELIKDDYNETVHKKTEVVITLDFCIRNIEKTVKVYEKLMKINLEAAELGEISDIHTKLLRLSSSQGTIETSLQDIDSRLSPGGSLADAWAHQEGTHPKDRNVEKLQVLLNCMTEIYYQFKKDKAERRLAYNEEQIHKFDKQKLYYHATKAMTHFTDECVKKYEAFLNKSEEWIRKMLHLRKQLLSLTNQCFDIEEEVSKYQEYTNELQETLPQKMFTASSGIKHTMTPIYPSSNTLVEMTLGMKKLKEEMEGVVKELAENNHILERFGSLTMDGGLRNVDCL
# [2] = target: T2, TGF-beta receptor type-1 (Homo sapiens) (UniProt P36897); details: at 1 µM
# T2 sequence (whole entry): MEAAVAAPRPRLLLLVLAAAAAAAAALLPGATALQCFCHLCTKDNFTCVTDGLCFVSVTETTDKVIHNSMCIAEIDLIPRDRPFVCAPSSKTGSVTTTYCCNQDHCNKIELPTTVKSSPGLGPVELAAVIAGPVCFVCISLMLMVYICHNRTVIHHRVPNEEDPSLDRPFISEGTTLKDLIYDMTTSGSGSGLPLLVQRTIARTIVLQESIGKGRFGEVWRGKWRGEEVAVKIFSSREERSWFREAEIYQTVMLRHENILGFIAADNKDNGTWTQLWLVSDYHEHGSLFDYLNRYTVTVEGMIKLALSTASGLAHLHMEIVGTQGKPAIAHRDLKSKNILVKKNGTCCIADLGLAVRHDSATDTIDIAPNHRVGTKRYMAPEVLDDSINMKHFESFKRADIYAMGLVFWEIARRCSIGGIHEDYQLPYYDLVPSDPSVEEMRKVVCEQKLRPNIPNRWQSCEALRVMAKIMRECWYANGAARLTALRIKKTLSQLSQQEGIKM
# [3] = target: T2, TGF-beta receptor type-1 (Homo sapiens); details: at 10 µM
# [4] = target: Insulin-like growth factor 1 receptor (Homo sapiens) (UniProt P08069); details: at 1 µM
# [5] = target: Insulin-like growth factor 1 receptor (Homo sapiens) (UniProt P08069); details: at 10 µM
# [6] = target: T3, Inhibitor of nuclear factor kappa-B kinase subunit alpha (Homo sapiens) (UniProt O15111); details: at 1 µM
# T3 sequence (whole entry): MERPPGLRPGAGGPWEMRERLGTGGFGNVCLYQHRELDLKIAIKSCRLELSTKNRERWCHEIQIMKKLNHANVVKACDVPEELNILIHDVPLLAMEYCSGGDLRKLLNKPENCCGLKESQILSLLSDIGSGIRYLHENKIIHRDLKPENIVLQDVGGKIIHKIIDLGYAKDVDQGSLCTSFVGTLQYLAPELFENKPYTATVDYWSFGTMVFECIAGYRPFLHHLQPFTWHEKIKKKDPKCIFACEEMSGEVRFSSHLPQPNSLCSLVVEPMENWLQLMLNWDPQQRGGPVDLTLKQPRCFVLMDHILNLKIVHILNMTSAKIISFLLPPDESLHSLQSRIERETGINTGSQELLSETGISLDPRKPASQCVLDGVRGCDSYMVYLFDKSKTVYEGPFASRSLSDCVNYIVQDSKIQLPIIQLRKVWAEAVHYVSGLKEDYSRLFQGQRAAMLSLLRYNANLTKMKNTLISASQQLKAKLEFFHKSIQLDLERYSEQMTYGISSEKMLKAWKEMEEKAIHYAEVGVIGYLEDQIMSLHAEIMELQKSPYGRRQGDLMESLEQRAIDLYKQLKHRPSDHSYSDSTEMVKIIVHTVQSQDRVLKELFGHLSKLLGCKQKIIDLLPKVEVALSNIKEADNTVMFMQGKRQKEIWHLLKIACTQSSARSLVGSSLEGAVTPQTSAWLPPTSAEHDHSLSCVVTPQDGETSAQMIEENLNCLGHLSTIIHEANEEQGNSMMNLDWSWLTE
# [7] = target: T3, Inhibitor of nuclear factor kappa-B kinase subunit alpha (Homo sapiens); details: at 10 µM
# [8] = target: T4, Inhibitor of nuclear factor kappa-B kinase subunit beta (Homo sapiens) (UniProt O14920); details: at 1 µM
# T4 sequence (whole entry): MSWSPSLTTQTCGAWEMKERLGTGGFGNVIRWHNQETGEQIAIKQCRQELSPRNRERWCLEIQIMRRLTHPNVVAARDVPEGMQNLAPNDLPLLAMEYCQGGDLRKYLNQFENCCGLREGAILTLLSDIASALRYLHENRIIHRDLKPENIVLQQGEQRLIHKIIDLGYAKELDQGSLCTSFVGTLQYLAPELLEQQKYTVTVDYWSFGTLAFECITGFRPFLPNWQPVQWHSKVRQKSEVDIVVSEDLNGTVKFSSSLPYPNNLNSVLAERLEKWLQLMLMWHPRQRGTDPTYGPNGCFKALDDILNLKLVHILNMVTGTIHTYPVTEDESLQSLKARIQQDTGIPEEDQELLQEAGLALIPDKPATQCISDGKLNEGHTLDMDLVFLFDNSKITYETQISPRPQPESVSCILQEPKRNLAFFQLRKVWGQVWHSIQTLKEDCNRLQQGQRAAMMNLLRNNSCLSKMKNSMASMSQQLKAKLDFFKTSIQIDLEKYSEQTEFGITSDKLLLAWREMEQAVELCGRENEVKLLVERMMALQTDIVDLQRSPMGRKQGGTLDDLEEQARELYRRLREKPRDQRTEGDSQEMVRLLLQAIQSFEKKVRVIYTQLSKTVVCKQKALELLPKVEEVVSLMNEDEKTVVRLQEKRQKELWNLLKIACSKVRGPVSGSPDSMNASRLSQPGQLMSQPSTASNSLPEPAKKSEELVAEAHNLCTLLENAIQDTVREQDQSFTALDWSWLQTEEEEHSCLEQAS
# [9] = target: T4, Inhibitor of nuclear factor kappa-B kinase subunit beta (Homo sapiens); details: at 10 µM
# [10] = target: Insulin receptor (Homo sapiens) (UniProt P06213); details: at 1 µM
# Chain of Insulin receptor (Homo sapiens) (P06213 28-758 limits assumed): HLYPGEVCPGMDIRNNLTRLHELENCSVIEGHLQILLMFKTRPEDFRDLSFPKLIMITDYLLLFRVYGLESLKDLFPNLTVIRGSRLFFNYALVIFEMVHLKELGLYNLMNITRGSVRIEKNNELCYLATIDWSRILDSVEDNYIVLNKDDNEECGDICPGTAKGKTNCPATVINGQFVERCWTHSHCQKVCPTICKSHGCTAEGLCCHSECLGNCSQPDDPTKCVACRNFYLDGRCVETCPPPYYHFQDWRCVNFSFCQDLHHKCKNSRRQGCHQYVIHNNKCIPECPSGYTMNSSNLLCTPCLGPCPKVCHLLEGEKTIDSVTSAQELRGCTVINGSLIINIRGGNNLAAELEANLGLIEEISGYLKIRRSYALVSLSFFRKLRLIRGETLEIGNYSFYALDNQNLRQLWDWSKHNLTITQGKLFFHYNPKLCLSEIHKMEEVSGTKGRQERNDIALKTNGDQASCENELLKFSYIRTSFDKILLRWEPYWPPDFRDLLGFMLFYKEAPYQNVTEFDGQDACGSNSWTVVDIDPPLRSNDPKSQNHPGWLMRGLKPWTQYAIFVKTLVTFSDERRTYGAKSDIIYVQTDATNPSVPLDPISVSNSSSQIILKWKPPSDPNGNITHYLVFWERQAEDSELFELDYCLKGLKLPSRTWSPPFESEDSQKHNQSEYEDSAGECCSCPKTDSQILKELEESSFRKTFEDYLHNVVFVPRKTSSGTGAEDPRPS
# Chain of Insulin receptor (Homo sapiens) (P06213 763-1382 limits assumed): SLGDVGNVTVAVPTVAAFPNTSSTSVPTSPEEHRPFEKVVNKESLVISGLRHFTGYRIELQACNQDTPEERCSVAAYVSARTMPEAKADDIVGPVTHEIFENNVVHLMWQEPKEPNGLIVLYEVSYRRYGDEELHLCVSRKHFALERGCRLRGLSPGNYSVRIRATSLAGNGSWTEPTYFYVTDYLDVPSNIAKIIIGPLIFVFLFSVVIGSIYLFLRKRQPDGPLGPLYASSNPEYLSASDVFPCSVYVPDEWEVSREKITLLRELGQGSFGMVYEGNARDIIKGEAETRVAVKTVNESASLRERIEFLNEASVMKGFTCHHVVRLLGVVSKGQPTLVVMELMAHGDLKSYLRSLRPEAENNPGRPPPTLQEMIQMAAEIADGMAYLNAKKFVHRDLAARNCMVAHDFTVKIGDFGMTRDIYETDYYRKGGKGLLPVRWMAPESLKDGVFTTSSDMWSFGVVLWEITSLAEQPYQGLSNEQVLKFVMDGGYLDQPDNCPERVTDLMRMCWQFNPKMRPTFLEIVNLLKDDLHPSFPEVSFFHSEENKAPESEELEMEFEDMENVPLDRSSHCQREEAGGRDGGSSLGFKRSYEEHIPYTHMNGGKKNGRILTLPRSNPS
# Chain of Insulin-like growth factor 1 receptor (Homo sapiens) (P08069 31-736 limits assumed): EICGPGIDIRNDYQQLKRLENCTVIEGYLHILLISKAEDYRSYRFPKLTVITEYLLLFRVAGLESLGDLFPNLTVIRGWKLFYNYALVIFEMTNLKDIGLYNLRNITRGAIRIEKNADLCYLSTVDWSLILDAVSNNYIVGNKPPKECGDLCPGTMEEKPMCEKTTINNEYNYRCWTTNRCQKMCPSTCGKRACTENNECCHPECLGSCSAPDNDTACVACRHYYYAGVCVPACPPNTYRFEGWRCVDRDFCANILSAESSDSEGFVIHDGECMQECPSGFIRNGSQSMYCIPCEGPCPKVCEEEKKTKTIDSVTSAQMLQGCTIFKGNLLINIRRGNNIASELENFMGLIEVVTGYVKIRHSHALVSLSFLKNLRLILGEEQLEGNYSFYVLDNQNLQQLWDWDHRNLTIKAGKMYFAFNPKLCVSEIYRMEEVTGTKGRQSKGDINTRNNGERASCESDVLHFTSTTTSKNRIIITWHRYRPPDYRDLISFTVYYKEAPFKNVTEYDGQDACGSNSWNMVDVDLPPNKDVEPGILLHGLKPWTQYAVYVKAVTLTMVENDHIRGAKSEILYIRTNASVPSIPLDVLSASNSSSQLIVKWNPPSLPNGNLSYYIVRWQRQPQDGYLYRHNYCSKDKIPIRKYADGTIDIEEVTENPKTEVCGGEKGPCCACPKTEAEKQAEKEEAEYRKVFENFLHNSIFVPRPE
# Chain of Insulin-like growth factor 1 receptor (Homo sapiens) (P08069 741-1367 limits assumed): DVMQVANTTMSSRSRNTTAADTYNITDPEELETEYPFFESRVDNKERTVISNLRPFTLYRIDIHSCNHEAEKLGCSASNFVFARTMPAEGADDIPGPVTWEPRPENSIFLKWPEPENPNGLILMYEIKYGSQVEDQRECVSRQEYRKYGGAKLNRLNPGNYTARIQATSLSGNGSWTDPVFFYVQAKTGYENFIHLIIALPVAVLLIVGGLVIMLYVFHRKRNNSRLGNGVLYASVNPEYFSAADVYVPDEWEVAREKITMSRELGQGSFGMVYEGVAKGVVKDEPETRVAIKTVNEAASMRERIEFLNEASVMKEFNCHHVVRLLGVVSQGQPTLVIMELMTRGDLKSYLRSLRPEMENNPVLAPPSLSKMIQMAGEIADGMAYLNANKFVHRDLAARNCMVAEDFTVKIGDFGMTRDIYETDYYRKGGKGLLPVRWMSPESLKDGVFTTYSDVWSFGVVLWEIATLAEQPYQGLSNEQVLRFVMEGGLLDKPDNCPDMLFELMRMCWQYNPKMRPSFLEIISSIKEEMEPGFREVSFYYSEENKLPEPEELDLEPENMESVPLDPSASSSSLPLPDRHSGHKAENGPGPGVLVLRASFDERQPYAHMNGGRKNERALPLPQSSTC
Structure (SMILES),residual activity [1],residual activity [2],residual activity [3],residual activity [4],residual activity [5],residual activity [6],residual activity [7],residual activity [8],residual activity [9],residual activity [10]
O=C1Nc2ccccc2/C1=C1/Nc2ccccc2/C1=N\OCCC(O)CO (centres undefined),1%,77%,64%,10%,10%,82%,46%,104%,66%,17%
Oc1ccc(-c2nc(-c3ccc(F)cc3)c(-c3ccncc3)[nH]2)cc1,85%,100%,40%,122%,123%,90%,59%,120%,91%,136%
O=c1c2ccccc2[nH]c(=S)n1CCN1CCC(=C(c2ccc(F)cc2)c2ccc(F)cc2)CC1,68%,95%,80%,112%,93%,87%,128%,114%,105%,109%
Oc1n[nH]c2nnc(-c3c(-c4ccccc4)nn4ccccc34)cc12,60%,84%,74%,84%,91%,102%,92%,97%,93%,47%
CO[C@H]1[C@@H](OC)C[C@H](C)[C@@H](OC)C2=CC(=O)C=C(NC(=O)/C(C)=C/C=C/[C@H](OC)[C@@H](OC(N)=O)/C(C)=C/[C@@H]1C)C2=O,69%,99%,89%,106%,96%,85%,113%,111%,107%,109%
COc1cc2ncnc(Nc3ccc(O)c(Br)c3)c2cc1OC,15%,79%,71%,87%,81%,97%,72%,97%,82%,114%
O=C(Nc1cccc(Nc2cc(Nc3cccc(C(F)(F)F)c3)ncn2)c1)C1CC1,61%,89%,77%,98%,89%,108%,125%,99%,96%,105%
NC(=O)c1ccc2[nH]c(-c3ccc(Oc4ccc(Cl)cc4)cc3)nc2c1,60%,84%,85%,89%,85%,123%,137%,108%,106%,102%
Cn1nc2c3c(cccc31)C(=O)c1ccccc1-2,55%,85%,76%,89%,99%,110%,82%,100%,87%,94%
CC(=O)O/N=C1\C(=C2\C(=O)Nc3cc(Br)ccc32)Nc2ccccc21,14%,91%,74%,102%,100%,111%,108%,101%,93%,118%
CC[n+]1c(/C=C/N(C)c2ccccc2)n(-c2ccccc2)c2ccc(-c3nc4ccccc4s3)cc21,68%,80%,102%,97%,86%,92%,93%,105%,102%,107%
COc1ccc(OC)c2c(=S)c3ccccc3[nH]c12,67%,101%,81%,98%,101%,99%,102%,95%,95%,99%
O=C1NC(=O)/C(=C/c2ccc3c(c2)OC(F)(F)O3)S1,67%,95%,89%,113%,102%,112%,107%,111%,92%,111%
CCOc1cc2ncnc(Nc3cccc(Br)c3)c2cc1OCC,33%,89%,81%,104%,100%,108%,108%,97%,82%,104%
Nc1nc(Nc2ccc(S(N)(=O)=O)cc2)nn1C(=S)Nc1c(F)cccc1F,-2%,13%,2%,74%,83%,10%,1%,33%,6%,–
Cc1nc(-c2ccccc2)c(-c2ccncc2)o1,88%,116%,100%,107%,116%,109%,101%,109%,82%,117%
